High-throughput results from PubChem BioAssay.
Compounds with a hit are over-represented: about 9.5% of the library has one in this group of screens.
Pf growth 96h: P. falciparum growth inhibition at 96 hours. 6.9% of 320,000 active. AID 504834. Potency, µM (doses to about 28.7 µM), for the others: at the top dose activity change, negative = inhibition, hits mostly inhibitors. P. falciparum luciferase reporter growth, 96 h; further: on the % scale 0 is the no-effect control and ±100 the full control effect
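Two-generation exposure (96 h) targets delayed-death phenotype. Reporter parasites carrying integrated firefly luciferase, in red cells at 2% hematocrit and 0.05% parasitemia final, kept at 37 C, 5% CO2; luminescence loss indicates inhibition.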
RE007 growth inh: less growth of the S. pombe RE007 Vpr strain; S. pombe RE007 Vpr strain, BacTiter-Glo ATP luminescence, 24 h; Potency, µM (series often up to 92.2 µM), without a hit: top-dose activity change, negative = less growth, most hits filed as inhibitors; 0.21% of 360,000 active; AID 651644; active means well fitted falling curve with a large enough effect; inconclusive means small, poorly fitted or top-dose-only effect; inactive means no such curve, though single readings can be large or run the other way; further: on the % scale 0 is the no-effect control and ±100 the full control effect; nearly all actives have a fitted effect of over 50% in size
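Fission yeast RE007 carrying one integrated HIV-1 vpr copy, seeded at OD 0.01 in PMG+AL medium with 23 nL pinned compound. Grown 24 h at 30 degrees; viability read by BacTiter-Glo luminescence after 5 min.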
Pf growth 48h: inhibits P. falciparum growth in the first generation, 48 h; P. falciparum luciferase growth in erythrocytes, 48 h; Potency, µM (titrated, usually from 28.7 µM), inactives show at the top dose activity change, negative = inhibition, most hits filed as inhibitors; 5.9% of 310,000 active; AID 504832; further: on the % scale 0 is the no-effect control and ±100 the full control effect
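Erythrocytes infected with P. falciparum carrying an integrated firefly luciferase reporter (2% hematocrit, 0.1% parasitemia final) were exposed to compounds in RPMI 1640 with 0.5% Albumax at 37 C, 5% CO2. Growth inhibition was scored as reduced luminescence.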
SARS PLpro yeast: SARS-CoV PLP inhibition in yeast; S. cerevisiae expressing SARS-CoV PLpro, growth rescue; Potency, µM (highest dose often 32.9 µM), for the others: top-dose activity, positive = growth rescue, usual class: activators; 0.19% of 330,000 active; AID 485353; calls by dose curve; further: 0% is about no effect; nearly all actives have a fitted effect of over 55% in size
NS1 function inh: inhibitors of influenza NS1 protein function; Potency, µM (titrated, usually from 46.1 µM), for the others: top-dose activity, positive = more growth; 0.4% of 270,000 active; AID 2326; calls by dose curve; further: actives are rising curves; nearly all actives have a fitted effect of over 50% in size
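Growth recovery, yeast-based: influenza A NS1 expressed in S. cerevisiae causes slow growth, and suppressors are detected by OD600. The parent strain without NS1 is used as positive control.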
Starred values were filed as active, the others as inactive; ? = inconclusive; . = no result shown; [ ] = remark or other dose. Unless noted, the call rests on the fitted dose curve; in most records, active means well fitted inhibition curve with a large enough effect; inconclusive means small, poorly fitted or top-dose-only effect, or another doubt; inactive means no such curve, though single readings can be large or run the other way. Potency means the concentration at half of the fitted maximal effect.

SMILES	Pf growth 96h	RE007 growth inh	Pf growth 48h	SARS PLpro yeast	NS1 function inh
CC1(C)[C@H]2CC=C(CN3CCC(N4CCC(C(=O)N5CCCC5)CC4)CC3)[C@@H]1C2	13%	-12%	?	-1%	-2%
CCN(CC)CCn1c(SCC(=O)Nc2ccc(F)cc2)nc2c(sc3ccccc32)c1=O	?	.	9.3µM*	-2%	.
Cc1ccc(/C=N/NC(=O)c2nn(C)cc2Cl)cc1	122%	-10%	197%	-4%	-8%
NC(=O)C1CCCN(CC(=O)Nc2cc(S(=O)(=O)N3CCOCC3)ccc2N2CCCC2)C1 (stereo not drawn)	?	-10%	-6%	2%[6.58 µM]	.
CC1(C)CC(=O)C2=C(C1)O[C@@]1(c3ccsc3)Cc3cc(C#N)ccc3C2O1	?	.	1.5µM*	?	27%
COc1ccc(CN(C(=O)c2ccco2)c2ccccc2)cc1	4%	36%	-26%	29%	-2%
Cc1nn(-c2ccccc2)c(Cl)c1/C=N/NC(N)=O	61%	10%	102%	3%	-8%
O=C(c1cccn2c(=O)c3ccc(Cl)cc3nc12)N1CCN(Cc2ccc3c(c2)OCO3)CC1	7.4µM*	0%	0%	4%	-111%
C/C(=N\NC(=O)c1c(C)nc2ccccn12)c1ccc(O)cc1O	3.3µM*	-3%	?	0%	0%
C/C(=N\N1CCN(c2ccccc2)CC1)c1ccc(O)cc1	17%	-5%	-16%	-2%	0%
O=C(NCc1cccs1)C1CCN(c2ccc(S(=O)(=O)N3CCOCC3)cc2Cl)CC1	?	-4%	4.7µM*	11%	-6%
O=C(Nc1ccccc1N1CCCC1)c1ccc([N+](=O)[O-])o1	4.1µM*	-23%	9.3µM*	-6%	-14%
O=C(Nc1ccc2c(c1)OCCO2)c1ccc(Cl)c(S(=O)(=O)N2CCOCC2)c1	4%[5.75 µM]	12%	2.6µM*	-1%	-19%
Cc1nc2ccccn2c1-c1csc(NCc2ccco2)n1	.	-6%	-14%	-4%	-41%
COc1ccc(C(C)=O)cc1CSc1ccc(S(=O)(=O)N2CCOCC2)cn1	?	-15%	?	-5%	.
O=C(CN1C(=O)COc2ccc(Cl)cc21)Nc1ccccn1	?	4%	-14%	0%	11%
COc1ccc(C(C)(O)c2nc(-c3cccc(F)c3)cs2)cc1 (stereo not drawn)	.	2%	.	.	.
OCCOCCNc1ncnc2c1cnn2-c1ccccc1	63%	12%	1.3µM*	8%	6%
Cc1ccc(C)c(OCC(O)CN2C(C)CCCC2C)c1 (stereo not drawn)	.	-4%	?	4%	1%
Cc1ccc(N(Cc2ccccc2)C(=O)c2cccc(S(=O)(=O)N3CCOCC3)c2)cc1	10µM*	42%	10µM*	4%	.
O=C(CCCCCn1c(=S)[nH]c2ccccc2c1=O)N1CCC2(CC1)OCCO2	15%	34%	8.3µM*	-2%	-10%
CCN1CCc2c(sc(NC(=O)c3ccc(S(=O)(=O)N4CCCC4)cc3)c2C(=O)NC)C1	15µM*	1%	10µM*	-6%	19%
CSC(=NC#N)N1CCN(C(=NC#N)SC)CC1	2%	1%	9.3µM*	1%	5%
O=C(c1ccco1)N1CCN(c2nc(C3CC3)nc3c2nnn3Cc2ccccc2Cl)CC1	-6%	6%	6.6µM*	-3%	27%
O=[N+]([O-])c1ccc(Cl)c([N+](=O)[O-])c1	?	?	10µM*	.	.
O=S(=O)(NCCC1=CCCCC1)c1cccc2nsnc12	57%	5%	3.7µM*	5%	-57%
Cc1cc(C(=O)Nc2ccc(Cl)cc2)c2ccccc2n1	-18%	5%	7%	-2%	-16%
Cc1ccc(S(=O)(=O)NCCNC(=O)c2cc(OCC(F)(F)F)ccc2OCC(F)(F)F)cc1	?	5%	?	5%	15%
O=C(CSc1nnc(-c2cccc(F)c2)o1)N1CCCC1	89%	-1%	80%	2%	-3%
